# In PubChem BioAssay (NCATS):
# Records with an inconclusive call do not appear. The source made the active and inactive calls. Unless noted, calls come from the whole dose curve; as a rule, active = well fitted curve in the direction sought with a large enough effect; inconclusive = small, poorly fitted or top-dose-only effect, or another doubt; inactive = no such curve, though single readings can be large; an effect the other way counts as inactive or inconclusive.
# Columns and labels:
# [1] = AP1 Signaling Pathway (AID 357; active = well fitted curve in either direction with a large enough effect, not every such curve was filed as active;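 note: ME-180 reporter cells stimulated with EGF at its EC50 level; % is set by controls: 0 for no effect and ±100 for the full control effect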); settings: ME-180 AP-1-bla reporter, EGF-induced, beta-lactamase ratio, 5 h; at 7.69 µM (top of the series) unless noted
# Method in brief: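 Titration-series screen for positive or negative modulators of EC50 EGF-induced signaling in ME-180 cells carrying an AP-1-driven beta-lactamase reporter. After 5 hours at 37 degrees Celsius, CCF4 460nm/530nm emission ratio gave %Activity; AC50 values derived.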
# [2] = Stat Signaling Pathway (AID 446; active = well fitted curve in either direction with a large enough effect, not every such curve was filed as active;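 note: ME-180 cervical cancer cells given 40 pM IL-6 alongside compound; SIE-controlled beta-lactamase reporter measured as 460/530 nm FRET emission ratio; % is set by controls: 0 for no effect and ±100 for the full control effect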); settings: ME-180 SIE beta-lactamase reporter, IL-6 stimulated, 5 h; at 7.69 µM (top of the series) unless noted
# Method in brief: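 ME-180 cells carrying a SIE-driven beta-lactamase reporter are stimulated with 40 pM IL-6 for 5 h at 37C in the presence of compound. The 460/530 nm FRET substrate ratio is read after 2.5 h at RT. Data are normalised to 300 pM IL-6 and to 125 nM JAK inhibitor controls.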
# [3] = molecular target: Glucocorticoid receptor (Homo sapiens) (UniProt P04150); experiment: GR-EFC Redistribution (AID 451; calls by dose curve; note: potency is the fitted concentration of half-maximal effect); settings: CHO-K1 GR-EFC translocation, beta-gal luminescence, 2 h
# Glucocorticoid receptor (Homo sapiens), sequence (P04150 whole entry, looked up, the tested form may be a part): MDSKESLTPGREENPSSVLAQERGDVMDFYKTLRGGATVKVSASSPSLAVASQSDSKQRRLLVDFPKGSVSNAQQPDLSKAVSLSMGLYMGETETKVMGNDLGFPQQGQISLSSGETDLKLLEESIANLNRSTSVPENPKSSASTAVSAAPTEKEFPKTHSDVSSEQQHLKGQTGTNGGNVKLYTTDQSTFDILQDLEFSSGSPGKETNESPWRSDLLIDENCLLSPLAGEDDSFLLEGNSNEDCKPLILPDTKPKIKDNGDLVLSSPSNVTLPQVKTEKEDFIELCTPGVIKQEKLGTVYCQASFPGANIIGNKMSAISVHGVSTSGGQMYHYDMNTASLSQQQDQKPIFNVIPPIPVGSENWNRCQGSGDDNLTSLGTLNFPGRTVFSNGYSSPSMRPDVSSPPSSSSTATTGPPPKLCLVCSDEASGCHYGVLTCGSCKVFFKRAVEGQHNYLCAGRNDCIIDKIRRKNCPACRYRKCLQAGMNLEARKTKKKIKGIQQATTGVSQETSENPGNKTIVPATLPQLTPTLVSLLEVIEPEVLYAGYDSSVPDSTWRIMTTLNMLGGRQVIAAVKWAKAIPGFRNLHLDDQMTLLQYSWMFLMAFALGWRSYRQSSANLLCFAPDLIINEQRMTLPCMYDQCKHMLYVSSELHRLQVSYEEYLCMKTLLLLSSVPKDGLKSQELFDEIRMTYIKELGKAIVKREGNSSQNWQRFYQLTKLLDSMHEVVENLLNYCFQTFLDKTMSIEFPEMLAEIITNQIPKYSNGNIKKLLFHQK
# Method in brief: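 CHO-K1 cells expressing nuclear EA and GR-ED fragments of b-gal; compounds titrated up to 46 uM final, 2 h at 37 C. GR nuclear translocation read as complemented b-gal luminescence after 1 h RT detection.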
# [4] = molecular target: Mitogen-activated protein kinase 10 (Mus musculus) (UniProt Q61831); experiment: JNK3 AlphaScreen Assay (AID 530; active = well fitted curve in either direction with a large enough effect, not every such curve was filed as active;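 note: kinase came from lysate of stimulated human HepG2 cells; signal reports phosphorylation of biotinylated GST-cJun 1-79 at Ser73 with 10 µM ATP; % is set by controls: 0 for no effect and ±100 for the full control effect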)
# Method in brief: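 qHTS format: compounds tested as titrations against IL-1beta/TNF-alpha-activated HepG2 lysate JNK3 with biotin-GST-cJun substrate and 10 uM ATP at room temperature. Loss of anti-phospho-cJun AlphaScreen signal indicates inhibition.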
# [5] = molecular target: 3',5'-cyclic-AMP phosphodiesterase 4B (Homo sapiens) (UniProt Q07343); experiment: qHTS Assay for Inhibitors of PDE-IV (AID 607; active = well fitted activation curve with a large enough effect in the main read-out, with a control signal flat, not every such curve was filed as active; note: % of control where 0% means no effect)
# 3',5'-cyclic-AMP phosphodiesterase 4B (Homo sapiens), sequence (Q07343 whole entry, looked up): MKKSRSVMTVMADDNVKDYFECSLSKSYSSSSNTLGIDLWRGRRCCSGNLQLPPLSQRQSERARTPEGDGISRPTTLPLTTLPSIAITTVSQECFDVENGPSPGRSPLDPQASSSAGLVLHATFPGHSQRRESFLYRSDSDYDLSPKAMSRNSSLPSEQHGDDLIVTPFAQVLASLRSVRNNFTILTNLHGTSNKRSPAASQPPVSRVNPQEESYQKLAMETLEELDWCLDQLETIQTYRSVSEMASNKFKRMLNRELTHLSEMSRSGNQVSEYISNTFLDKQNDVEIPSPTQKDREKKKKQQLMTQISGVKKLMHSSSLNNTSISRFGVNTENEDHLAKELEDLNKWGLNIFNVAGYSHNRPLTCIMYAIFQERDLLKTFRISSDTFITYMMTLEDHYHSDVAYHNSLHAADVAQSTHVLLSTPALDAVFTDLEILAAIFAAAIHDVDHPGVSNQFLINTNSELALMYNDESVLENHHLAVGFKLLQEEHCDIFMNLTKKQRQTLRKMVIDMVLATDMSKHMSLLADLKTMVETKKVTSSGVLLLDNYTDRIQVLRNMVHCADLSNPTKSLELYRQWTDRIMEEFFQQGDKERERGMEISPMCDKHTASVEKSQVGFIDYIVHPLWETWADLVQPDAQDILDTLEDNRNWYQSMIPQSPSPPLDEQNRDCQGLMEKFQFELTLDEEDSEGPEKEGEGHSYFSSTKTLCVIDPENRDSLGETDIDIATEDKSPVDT
# Method in brief: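 HEK293 ACTOne cells with CNG channel (1000/well), endogenous PDE4; membrane potential dye, compounds up to 22.9 uM final. Fluorescence Ex 535/Em 590; RO 20-1724 (100 uM final) as reference.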
# [6] = molecular target: Cytochrome P450 3A4 (Homo sapiens) (UniProt P08684); experiment: qHTS Assay for Activators of Cytochrome P450 3A4 (AID 885); note: nearly all actives have a fitted effect of over 65% in size
# Cytochrome P450 3A4 (Homo sapiens), sequence (P08684 whole entry, looked up): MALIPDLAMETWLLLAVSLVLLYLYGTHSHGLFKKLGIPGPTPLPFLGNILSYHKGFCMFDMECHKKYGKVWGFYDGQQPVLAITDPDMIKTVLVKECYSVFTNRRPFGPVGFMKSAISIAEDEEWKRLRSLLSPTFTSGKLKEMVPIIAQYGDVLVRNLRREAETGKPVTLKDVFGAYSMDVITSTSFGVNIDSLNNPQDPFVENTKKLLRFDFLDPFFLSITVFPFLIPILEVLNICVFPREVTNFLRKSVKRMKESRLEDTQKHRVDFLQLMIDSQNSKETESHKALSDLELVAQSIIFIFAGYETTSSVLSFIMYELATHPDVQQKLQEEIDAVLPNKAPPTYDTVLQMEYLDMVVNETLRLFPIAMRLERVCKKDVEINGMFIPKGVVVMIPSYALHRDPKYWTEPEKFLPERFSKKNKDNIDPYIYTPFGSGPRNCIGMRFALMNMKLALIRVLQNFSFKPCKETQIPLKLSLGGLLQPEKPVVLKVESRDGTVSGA
# Method in brief: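 Human CYP3A4 (20 nM) with Luciferin-PPXE at 25 uM (its KM) in 200 mM KPO4; 10 min compound preincubation, then NADPH regeneration and 60 min reaction at RT. Luciferin read by luminescence; normalized to 57 uM ketoconazole full inhibition.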
# [7] = Primary qHTS for small molecule stabilizers of the endoplasmic reticulum resident proteome: Secreted ER Calcium Modulated Protein (SERCaMP) assay (AID 1508630); note: % is set by controls: 0 for no effect and ±100 for the full control effect
# Method in brief: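 GLuc-SERCaMP-expressing SH-SY5Y cells, pretreated 16 h with compound, are challenged with thapsigargin to empty ER calcium stores; after 4 h, coelenterazine is added directly to the medium and luminescence is imaged.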
# [8] = molecular target: Cytochrome P450 1A2 (Homo sapiens) (UniProt P05177); experiment: p450-cyp1a2 (AID 410; calls by dose curve; note: potency is the fitted concentration of half-maximal effect)
# Cytochrome P450 1A2 (Homo sapiens), sequence (P05177 whole entry, looked up): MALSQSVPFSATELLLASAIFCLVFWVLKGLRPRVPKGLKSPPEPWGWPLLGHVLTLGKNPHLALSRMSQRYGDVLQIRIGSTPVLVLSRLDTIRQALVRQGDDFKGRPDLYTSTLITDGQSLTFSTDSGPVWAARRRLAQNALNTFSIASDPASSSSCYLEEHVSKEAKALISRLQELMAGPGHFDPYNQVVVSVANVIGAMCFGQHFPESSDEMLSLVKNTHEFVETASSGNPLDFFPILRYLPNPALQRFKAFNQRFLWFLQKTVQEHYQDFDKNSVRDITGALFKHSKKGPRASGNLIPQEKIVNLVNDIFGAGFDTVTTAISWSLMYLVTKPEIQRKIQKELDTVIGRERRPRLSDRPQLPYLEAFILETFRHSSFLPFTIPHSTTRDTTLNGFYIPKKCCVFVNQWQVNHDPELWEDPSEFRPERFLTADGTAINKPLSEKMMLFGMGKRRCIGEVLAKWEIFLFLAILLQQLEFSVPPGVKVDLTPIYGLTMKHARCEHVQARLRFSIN
# Method in brief: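 Inhibition was calculated relative to 57 uM furafylline (full inhibition). The reaction used human CYP1A2 at 20nM with Luciferin-ME at its Km, 100uM, driven by an NADPH-regenerating system for 60 min at room temperature.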
# [9] = molecular target: Glucocorticoid receptor (Homo sapiens) (UniProt P04150); experiment: GR-GFP Redistribution (AID 450;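 active = compounds whose dose series gives a full or clear partial fitted curve of increased nuclear translocation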; note: potency is the fitted concentration of half-maximal effect); settings: U2OS GR-GFP nuclear translocation, laser cytometry, 2 h
# [10] = molecular target: Cytochrome P450 3A4 (Homo sapiens) (UniProt P08684); experiment: qHTS Assay for Inhibitors and Substrates of Cytochrome P450 3A4 (AID 884); note: potency is the fitted concentration of half-maximal effect; nearly all actives have a fitted effect of over 50% in size
# Method in brief: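 20 nM human CYP3A4 with 25 uM Luciferin-PPXE (at KM) in 200 mM KPO4, preincubated 10 min with compound; NADPH regeneration started a 60 min RT reaction. Luciferin detected by luminescence, normalized to 57 uM ketoconazole as full inhibition.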
# [11] = qHTS Assay for Lipid Storage Modulators (AID 1519; calls by dose curve); settings: Drosophila S3 cells, BODIPY lipid droplet/cell ratio, laser cytometry, cells loaded with oleic acid
# Method in brief: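 Cells seeded at 5,000 per well were treated with compounds over a concentration series and loaded with oleic acid (400 uM, as added). Lipid droplet fluorescence (488 nm excitation, 500-530 nm channel) was read by laser-scanning cytometry and normalized to 20 uM Triacsin C.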
# [12] = molecular target: Dual specificity protein kinase CLK4 (Homo sapiens) (UniProt Q9HAZ1); experiment: qHTS Assay for Inhibitors of CDC-like Kinase 4 (Kinase-Glo Assay) (AID 1770); note: nearly all actives have a fitted effect of over 65% in size; note: potency is the fitted concentration of half-maximal effect
# Dual specificity protein kinase CLK4 (Homo sapiens), sequence (Q9HAZ1 whole entry, looked up): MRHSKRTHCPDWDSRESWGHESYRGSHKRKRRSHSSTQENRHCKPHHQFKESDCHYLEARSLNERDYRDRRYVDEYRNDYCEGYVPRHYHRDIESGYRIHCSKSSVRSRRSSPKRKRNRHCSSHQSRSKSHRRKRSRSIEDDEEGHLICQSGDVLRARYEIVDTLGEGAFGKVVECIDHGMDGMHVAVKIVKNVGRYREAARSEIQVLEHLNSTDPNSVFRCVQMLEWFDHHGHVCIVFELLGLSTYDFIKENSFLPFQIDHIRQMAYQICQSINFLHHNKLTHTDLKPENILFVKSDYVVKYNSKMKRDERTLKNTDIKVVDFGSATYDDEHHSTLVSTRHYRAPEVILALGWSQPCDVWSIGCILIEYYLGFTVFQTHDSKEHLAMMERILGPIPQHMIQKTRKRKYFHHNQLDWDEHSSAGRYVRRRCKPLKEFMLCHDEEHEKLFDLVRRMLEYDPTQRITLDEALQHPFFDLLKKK
# Method in brief: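 Inhibition was judged from remaining ATP, measured by Ultra-Glo luciferase bioluminescence after Clk4 (25 nM) had acted on RS peptide at 1 uM ATP for 4.5 hours, room temperature.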
# [13] = molecular target: Dual specificity protein kinase CLK4 (Homo sapiens) (UniProt Q9HAZ1); experiment: qHTS Assay for Inhibitors of CDC-like Kinase 4 (ADP-Glo Assay) (AID 1771); note: nearly all actives have a fitted effect of over 70% in size; note: potency is the fitted concentration of half-maximal effect
# Method in brief: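 Kinase reaction: Clk4 at 25 nM, RS repeat peptide substrate at 100 uM, ATP at 1 uM, 1 hr, room temperature. Product ADP detected as luciferase signal via ADP-Glo.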
# [14] = molecular target: Dual specificity protein kinase CLK4 (Homo sapiens) (UniProt Q9HAZ1); experiment: qHTS Assay for Inhibitors of CDC-like Kinase 4 (ADP-FP Assay) (AID 1795); note: nearly all actives have a fitted effect of over 60% in size; note: potency is the fitted concentration of half-maximal effect
# Method in brief: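 Inhibition of ADP formation by 6.25 nM Clk4 is measured using 1 uM ATP and 100 uM RS repeat peptide over one hour. Produced ADP displaces a fluorescent tracer from antibody, lowering polarization.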
# [15] = Confirmation and Secondary Assay for Modulators of Hemoglobin Beta Chain Splicing at IVS2 705 locus (AID 930);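 note: HeLa cells stably expressing the EGFP-705 splicing reporter; GFP fluorescence per well restored by corrected splicing of the IVS2-705 intron in EGFP; % of control where 0% means no effect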
# Method in brief: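 Per-well GFP, captured at 1 x 8 µm resolution with 488 nm excitation, served as the read-out for HeLa EGFP-705 cells incubated 2 days with test compound versus DMSO.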
# [16] = molecular target: Rap guanine nucleotide exchange factor 3 (Homo sapiens) (UniProt O95398); experiment: Confirmatory qHTS for agonist of cAMP-regulated guanine nucleotide exchange factor 3 (EPAC1) (AID 1645881);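 note: EPAC1 catalysed release of BODIPY-GDP from Rap1B seen as fluorescence loss; 100% = effect of cAMP agonist control; nearly all actives have a fitted effect of over 75% in size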
# [17] = molecular target: Lysosomal acid glucosylceramidase (Homo sapiens) (UniProt P04062); experiment: Glucocerebrosidase-p2 (AID 348; in the data active = potency below about 10 µM; note: potency is the fitted concentration of half-maximal effect); settings: purified GBA, blue fluorogenic substrate, 40 min
# Lysosomal acid glucosylceramidase (Homo sapiens), sequence (P04062 whole entry, looked up): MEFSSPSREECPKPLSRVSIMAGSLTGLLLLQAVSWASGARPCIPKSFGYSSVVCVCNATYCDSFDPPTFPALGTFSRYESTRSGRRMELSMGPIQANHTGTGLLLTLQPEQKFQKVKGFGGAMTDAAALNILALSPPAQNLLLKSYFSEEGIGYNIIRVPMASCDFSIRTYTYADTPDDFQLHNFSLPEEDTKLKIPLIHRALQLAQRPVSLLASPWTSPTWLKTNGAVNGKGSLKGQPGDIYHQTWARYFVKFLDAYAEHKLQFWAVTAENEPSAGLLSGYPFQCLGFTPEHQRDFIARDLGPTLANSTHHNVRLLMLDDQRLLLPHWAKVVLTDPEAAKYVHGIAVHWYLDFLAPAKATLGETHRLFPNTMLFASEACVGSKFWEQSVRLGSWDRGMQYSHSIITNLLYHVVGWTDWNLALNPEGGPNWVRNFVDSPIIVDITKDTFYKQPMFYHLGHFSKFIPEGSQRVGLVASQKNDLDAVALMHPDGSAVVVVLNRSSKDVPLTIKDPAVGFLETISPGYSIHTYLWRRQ
# Method in brief: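 Compounds titrated from 0.6 nM upwards against 0.2 nM enzyme in pH 5.9 citric acid/KH2PO4, taurocholate, tween-20; blue fluorogenic substrate 80 uM, 40 min room temperature, stopped and read Ex 365/Em 440 for AC50.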
# [18] = NFAT Signaling Pathway (AID 444; active = well fitted curve in either direction with a large enough effect, not every such curve was filed as active); settings: Jurkat NFAT-bla M1, carbachol, beta-lactamase ratio, 5 h; at 7.69 µM (top of the series) unless noted
# Method in brief: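 Jurkat cells with NFAT-driven β-lactamase reporter and co-expressed M1 receptor, stimulated with carbachol (final 1 uM, ~EC50), compound titration, 5 h at 37 °C. CCF4 loaded 1 h at RT; 460/530 nm ratio gave %activity and AC50.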
# [19] = molecular target: Ubiquitin carboxyl-terminal hydrolase 1 (Homo sapiens) (UniProt O94782); experiment: Inhibitors of USP1/UAF1: Pilot qHTS (AID 504865);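 note: rhodamine fluorescence freed from ubiquitin-rhodamine substrate followed over time; top concentration of the series differs between compounds; % is set by controls: 0 for no effect and ±100 for the full control effect; nearly all actives have a fitted effect of over 35% in size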
# Ubiquitin carboxyl-terminal hydrolase 1 (Homo sapiens), sequence (O94782 whole entry, looked up): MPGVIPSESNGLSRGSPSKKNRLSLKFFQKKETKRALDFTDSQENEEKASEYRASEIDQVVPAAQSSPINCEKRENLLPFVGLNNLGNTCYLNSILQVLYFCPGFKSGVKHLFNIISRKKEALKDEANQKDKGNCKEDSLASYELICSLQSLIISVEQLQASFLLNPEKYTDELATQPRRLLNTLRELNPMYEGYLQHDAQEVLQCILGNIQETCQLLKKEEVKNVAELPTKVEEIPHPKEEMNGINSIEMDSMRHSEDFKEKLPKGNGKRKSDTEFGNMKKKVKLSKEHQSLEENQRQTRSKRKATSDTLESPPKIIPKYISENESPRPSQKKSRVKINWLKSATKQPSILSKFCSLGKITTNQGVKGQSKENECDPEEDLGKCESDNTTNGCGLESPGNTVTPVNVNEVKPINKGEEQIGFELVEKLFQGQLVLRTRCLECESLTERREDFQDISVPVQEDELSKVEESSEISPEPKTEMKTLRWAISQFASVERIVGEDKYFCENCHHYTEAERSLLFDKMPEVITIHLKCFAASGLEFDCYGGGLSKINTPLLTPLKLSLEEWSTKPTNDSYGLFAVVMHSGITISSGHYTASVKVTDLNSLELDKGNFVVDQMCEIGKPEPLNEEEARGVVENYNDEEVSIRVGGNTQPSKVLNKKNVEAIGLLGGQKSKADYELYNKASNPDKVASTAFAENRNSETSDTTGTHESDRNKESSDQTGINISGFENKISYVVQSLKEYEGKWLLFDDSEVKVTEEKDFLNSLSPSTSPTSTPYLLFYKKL
# Method in brief: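 Kinetic fluorescence assay: 1nM USP1/UAF1, 15 min compound preincubation, then 150nM Ub-Rho; 480/540 nm.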
# [20] = measured here: cell count channel max response
# [21] = measured here: lipid channel max response
compound,measurement,setting,value
N#Cc1cccc(NC(=O)N2CC[C@@]3(CCCN(C(=O)c4cccc(F)c4)C3)C2)c1,"activity change, negative = inhibition",[1],-20.8% (inactive)
same,"activity, negative = inhibition",[2],-2.81% (inactive)
same,Potency,[3],> 46 µM (inactive)
same,Potency,[4],inactive
same,Potency,[5],inactive
same,Potency,[6],inactive
same,outcome,[7],inactive
CCCCCCCNS(=O)(=O)c1cccc2c(Cl)cccc12,Potency,[8],6.31 µM (active)
same,Potency,[9],> 46 µM (inactive)
same,Potency,[3],> 46 µM (inactive)
same,Potency,[10],7.94 µM (active)
same,Potency,[6],inactive
same,outcome,[7],inactive
Nc1nc2n[nH]nc2c(=O)[nH]1,"activity change, negative = inhibition",[11]; at 25.7 µM (top of the series),-1.04% (inactive)
Cc1ccccc1-c1ccc2ncnc(N(C)Cc3ccco3)c2c1,Potency,[12],14.1 µM (active)
same,Potency,[13],14.1 µM (active)
same,Potency,[14],12.6 µM (active)
C=C[C@](C)(O)CCC1C(=C)CC(OC(C)=O)C2C(C)(C)CCCC12C (stereo partly specified),Potency,[10],2.51 µM (active)
same,Potency,[6],inactive
same,outcome,[15],inactive
same,"activity change, negative = inhibition",[11]; at 57.5 µM (top of the series),-0.933% (inactive)
same,max response,[11]; [20],1.16%
same,max response,[11]; [21],0.207%
same,Potency,[16],inactive
CN1CCc2c(cc(O)c(O)c2Cl)C(c2cccc(Cl)c2)C1 (stereo unspecified),"activity change, negative = inhibition",[11]; at 57.5 µM (top of the series),-5.99% (inactive)
same,max response,[11]; [20],26.1%
same,max response,[11]; [21],9.27%
CN1CCN(c2ncncc2-c2ccc(N(C)C)cc2)CC1,Potency,[17],> 11.4 µM (inactive)
same,"activity change, negative = inhibition",[1],-1.37% (inactive)
same,Potency,[8],12.6 µM (active)
same,"activity change, negative = inhibition",[18],6.42% (inactive)
same,"activity, negative = inhibition",[2],3.73% (inactive)
same,Potency,[9],> 46 µM (inactive)
same,Potency,[3],> 46 µM (inactive)
same,Potency,[4],inactive
same,Potency,[5],inactive
same,Potency,[6],inactive
same,"activity change, negative = inhibition",[11]; at 57.5 µM (top of the series),2.46% (inactive)
same,max response,[11]; [20],19.8%
same,max response,[11]; [21],21.2%
same,Potency,[12],inactive
same,Potency,[13],inactive
same,Potency,[14],inactive
same,Potency,[19],inactive
CN1CCN(c2ncc3nc(-c4ccccc4)c(=O)n(C)c3n2)CC1,Potency,[17],> 11.4 µM (inactive)
same,"activity change, negative = inhibition",[1],19.6% (inactive)
same,Potency,[8],15.8 µM (active)
same,"activity change, negative = inhibition",[18],23.4% (inactive)
same,"activity, negative = inhibition",[2],20% (inactive)
same,Potency,[9],> 9.22 µM (inactive)
same,Potency,[3],> 46 µM (inactive)
same,Potency,[4],inactive
same,Potency,[5],inactive
same,"activity change, negative = inhibition",[11]; at 57.5 µM (top of the series),4.64% (inactive)
same,max response,[11]; [20],14.1%
same,max response,[11]; [21],18.5%
same,Potency,[12],inactive
same,Potency,[13],inactive
same,Potency,[14],inactive
same,Potency,[19],inactive
COCCn1c(=O)c(-c2cccc(C#N)c2)nc2cnc(N3CCN(C)CC3)nc21,Potency,[17],> 11.4 µM (inactive)
same,"activity change, negative = inhibition",[1],-14.7% (inactive)
same,Potency,[8],15.8 µM (active)
same,"activity change, negative = inhibition",[18],0.13% (inactive)
same,"activity, negative = inhibition",[2],-4.72% (inactive)
same,Potency,[9],> 9.22 µM (inactive)
same,Potency,[3],> 46 µM (inactive)
same,Potency,[4],inactive
same,Potency,[5],inactive
same,"activity change, negative = inhibition",[11]; at 57.5 µM (top of the series),6.64% (inactive)
same,max response,[11]; [20],18.2%
same,max response,[11]; [21],22.5%
same,Potency,[12],inactive
same,Potency,[13],inactive
same,Potency,[14],inactive
same,Potency,[19],inactive
